Among the data in PubChem BioAssay AID1508602 (The Scripps Research Institute Molecular Screening Center, 2020) are activation values, retold here.

The structures appear in SMILES notation. Several values for one entry are separate records, joined by “and”; a condition that tells them apart may be missing. Equal entries are not always repeated. The whole screen tested about 650,000 compounds, of which about 6,800 (1%) were called active. For the sample, actives were picked, then their nearest neighbours and some compounds at random. Values without a mark were called inactive. Cut-off read from the data, not from the text of the source: active = activation above about 4.9%; inactive = the rest.

This test deals with G-protein coupled receptor 151 (Homo sapiens) (UniProt Q8TDV0). Kind of test: activators of human GPR151, primary screen, cell-based, PathHunter beta-arrestin, luminescence (AID 1508602).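 Note: 0% = median of compound wells and 100% = cells with positive control.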 Particulars: PathHunter beta-arrestin GPR151 cells, at 11.2 µM, stronger effect = higher value.
G-protein coupled receptor 151 (Homo sapiens), sequence (Q8TDV0 whole entry, looked up): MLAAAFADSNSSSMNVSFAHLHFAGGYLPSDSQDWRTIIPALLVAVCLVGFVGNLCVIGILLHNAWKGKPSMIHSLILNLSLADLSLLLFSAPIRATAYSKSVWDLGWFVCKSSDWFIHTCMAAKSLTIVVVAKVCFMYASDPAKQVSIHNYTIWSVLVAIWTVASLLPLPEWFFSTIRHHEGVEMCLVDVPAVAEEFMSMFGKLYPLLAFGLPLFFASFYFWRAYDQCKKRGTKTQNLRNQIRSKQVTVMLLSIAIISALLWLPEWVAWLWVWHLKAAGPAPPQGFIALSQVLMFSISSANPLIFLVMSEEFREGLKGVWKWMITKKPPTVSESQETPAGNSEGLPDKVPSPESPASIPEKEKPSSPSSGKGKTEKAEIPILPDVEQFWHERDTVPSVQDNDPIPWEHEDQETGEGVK
Consider `O=C(NCCc1ccc(N2CCCC2)cc1)c1ccc(F)cc1`, for which the activation was 0.277%.

As for `COc1cc(Cl)c(CNCc2ccccc2)cc1OC`, the activation was -1.13%.

Turning to `O=C(Nc1ccccc1)c1cnc(N2CCC(N3CCOCC3)CC2)s1`, the activation is -1.62%.

As to `Cc1ccc(S(=O)(=O)NCC(c2cccnc2)N2CCN(c3ccc(F)cc3)CC2)cc1` (configuration not stated), the activation was 4.96% (active).

As to `COc1cccc(CNC(=O)CCC(=O)N2CC(C)Oc3ccc(C)cc32)c1` (configuration not stated), the activation was 0.215%.

As for `CN(CC(=O)Nc1cccc2c1CCCC2)S(=O)(=O)c1ccc(Cl)cc1`, the activation is 5.67% (active).

Regarding `Cc1cccc(NC(=O)COc2ccc([N+](=O)[O-])cc2)c1`, the activation is 0.0864%.

Regarding `COc1cc(OC)cc(-c2nc3ccccc3c(=O)n2NC(=O)Cc2cccs2)c1`, the activation was 1.45%.

In the case of `C=CCn1c(SCC(=O)Nc2nc(C)cs2)nnc1C(C)NC(=O)c1cccs1` (configuration not stated), the activation was 0.0682%.

Turning to `COc1ccc(OC)c(NC(=S)Nc2ccccn2)c1`, the activation is 9.49% (active).

For the molecule `CCCC(=O)Nc1ccc(S(=O)(=O)N(Cc2ccsc2)C2CC2)cc1`, the activation is 0.722%.

Consider `CSc1nc2sccn2c(=O)c1C(=O)NC(C)CO` (configuration not stated), for which the activation is -0.408%.

As for `COc1cc2nc(-c3ccc4c(c3)C(=O)N(CCC(C)C)C4=O)oc(=O)c2cc1OC`, the activation is 5.83% (active).

Consider `Cc1nc2ncnn2c(C)c1Cc1c(F)cccc1Cl`, for which the activation was 0.47%.

Regarding `O=C(C1CC12CCN(Cc1c(F)cccc1F)CC2)N1CCN(Cc2ccccc2)CC1` (configuration not stated), the activation was -0.828%.

For `O=C(CCS(=O)(=O)c1cccc2nsnc12)N1CCCCCC1`, the activation was -0.702%.

With `CC1CCC(NS(=O)(=O)c2ccc3c(c2)oc(=O)n3C)CC1` (configuration not stated), the activation was 0.208%.

On to `c1ccc(-n2nnnc2NC2CCCCCC2)cc1`, for which the activation was -0.96%.

For the molecule `Cn1c2ccccc2c2nnc(SCC(=O)Nc3ccc(Cl)cn3)nc21`, the activation was -1.79%.

Take `Cc1ccc([N+](=O)[O-])cc1S(=O)(=O)Nc1cccc(N(C)C)c1`: the activation was 0.193%.

`CCc1ccc(N2N=C(C)/C(=C/c3ccc(-c4ccc(S(N)(=O)=O)cc4)o3)C2=O)cc1`: the activation was -0.641%.

Consider `COc1c(Cl)ccc(Cl)c1C(=O)Nc1cc(C)cc(C)c1`, for which the activation is 0.289%.

Regarding `COc1ccc(S(=O)(=O)N(C)CC(=O)NCc2ccccn2)cc1C`, the activation was 2.7%.

Consider `O=C(Nc1cccc(NC(=O)c2cccc(Cl)c2Cl)c1)c1ccco1`, for which the activation is -0.952%.

On to `CCSc1c(O)cnn(-c2ccccc2)c1=O`, for which the activation was 0.94%.

Regarding `COc1ccc(C2(C)NC(=O)N(CC(=O)NCCc3ccccc3)C2=O)cc1` (configuration not stated), the activation was -0.0334%.

Turning to `COc1cccc(/C=C/C(=O)c2cc3ccccc3oc2=O)c1`, the activation is -0.0229%.

Turning to `CCOC(=O)c1c(-c2ccc([N+](=O)[O-])cc2)csc1NC(=O)c1ccccc1`, the activation is -1.07%.

Regarding `Cc1c2cnn(CC(=O)NCC(C)c3ccccc3)c(=O)c2c(C)n1Cc1ccccc1` (configuration not stated), the activation was -0.872%.

Consider `Cc1cccc(C)c1-n1c(=S)sc2c(=O)n(-c3cccc(Cl)c3)c(SCc3cccc([N+](=O)[O-])c3)nc21`, for which the activation was -0.958%.

With `O=C(NNS(=O)(=O)c1ccc2ccccc2c1)Nc1ccc(F)cc1F`, the activation was -1.26%.

Turning to `CC(C)CCSc1nc2c(c(=O)n1Cc1ccco1)C1(CCCCC1)Cc1ccccc1-2`, the activation is 16.5% (active).

As to `Cc1[nH][nH]c(=O)c1C(c1ccc(-c2ccc(F)cc2[N+](=O)[O-])o1)c1c(C)[nH][nH]c1=O`, the activation was 6.05% (active).

As for `O=C(NCCN1CCOCC1)C(=O)NCC1OCCCN1S(=O)(=O)c1ccccc1` (configuration not stated), the activation was -0.042%.

Regarding `Cc1ccc(S(=O)(=O)N2CC3CC3C2C(=O)Nc2ccc(F)cc2)cc1` (configuration not stated), the activation is 0.0458%.

As to `Cc1nn2c(N3CCNCC3)c3c(nc2c1-c1ccccc1)CCC3`, the activation is -1.05%.

As for `CCOC(=O)CNC(=O)c1sc2ncn(CC(=O)Nc3ccc(C(C)C)cc3)c(=O)c2c1C`, the activation was -1.34% and -1.19%.

On to `COc1ccc(CON2C(=O)c3ccccc3C2=O)cc1Cl`, for which the activation is -1.06%.

`Cc1ccc2[nH]c3c(=O)n(CC(=O)NCCC4=CCCCC4)cnc3c2c1`: the activation is 0.423%.

`COc1ccc(OC)c(NC(=O)CSc2nnc3[nH]c(=O)c(C)c(C)n23)c1`: the activation was 5.91% (active).

In the case of `CCC1C(=O)NCCN1Cc1ccc2c(c1)CN(Cc1c[nH]c3ccccc13)CCO2` (configuration not stated), the activation is 5.37% (active).

On to `CCOC(=O)c1ccc(NC(=O)c2nn(Cc3ccccc3)c(=O)c3ccccc23)cc1`, for which the activation is -0.0773%.

Turning to `COc1ccc(N2C(=O)CN(C(=O)c3cc(C(F)(F)F)[nH]n3)CC23CCCC3)cc1`, the activation was -0.225%.

With `COCCn1c(=NC(=O)c2c(C)cnn2C)sc2cc(Cl)ccc21`, the activation is -0.961%.

Regarding `CCOc1ccc(NC(=O)/C(C#N)=C\c2ccc(OC)cc2)cc1`, the activation is -0.986%.

As to `COc1cc(OC)cc(C(=O)Nc2ccc3c4c(cccc24)CC3)c1`, the activation is 16.6% (active).

On to `CCCOc1ccccc1C1CC(=O)C2=C(C1)Nc1ccccc1N(C(C)=O)C2c1ccc(OC)cc1` (configuration not stated), for which the activation was -0.237%.

In the case of `O=C(NCCOc1ccccc1)c1cnc(Nc2cccnc2)s1`, the activation is 0.0811%.

Consider `C/C(=N/N1CCN(Cc2ccc(C)cc2C)CC1)c1ccc([N+](=O)[O-])cc1`, for which the activation is 9.21% (active).

Turning to `Cc1cc(CN(C)Cc2nc(NCC3CCCO3)c3ccc(Cl)cc3n2)on1` (configuration not stated), the activation was -0.552%.

Regarding `COC(=O)c1cc2cc(N)ccc2s1`, the activation is 0.191%.

Take `Cc1cccc(CN2CCN3C(=O)[C@H](Cc4cnc[nH]4)NC(=O)[C@H]3C2)n1`: the activation is 0.592%.

With `Cc1c(C)n2c(SCC(=O)Nc3ccc4c(c3)OCO4)nnc2[nH]c1=O`, the activation is 1.02%.

Consider `COc1ccc(C2(NC(=O)CCn3cnc4sc(C)c(C)c4c3=O)CCCCC2)cc1`, for which the activation was 4.94% (active).

On to `COc1ccc(O)c(C(=O)/C=C/c2ccc(F)cc2)c1`, for which the activation was -1.75%.

As to `O=C(c1cccc(NS(=O)(=O)c2ccc(Cl)cc2)c1)N1CCCC1`, the activation is -1.72%.

`O=C(N/N=C\c1ccccc1Cl)c1ccccn1`: the activation is -5.29%.

With `CC(C)c1ccc(N2C(=O)C3C(C2=O)C2(c4ccccc4)C(=O)C3(c3ccccc3)C(c3ccccc3)=C2c2ccccc2)cc1` (configuration not stated), the activation is 2.7%.

For `Cc1cc(Oc2ncnc(N)c2[N+](=O)[O-])cc(C(C)C)c1`, the activation was 1.22%.

With `COc1ccc(C2/C(=C(\O)c3ccc(Br)cc3)C(=O)C(=O)N2c2nccs2)cc1OC` (configuration not stated), the activation is -0.318%.

Turning to `COc1ccccc1N=Cc1cccc(O)c1O`, the activation is -0.891%.

`COc1ccccc1N(CC(=O)Nc1ccc(F)c(Cl)c1)S(=O)(=O)c1ccccc1`: the activation was 2.46%.

`COc1ccc(-n2c(=S)[nH]c3cc(C(=O)Nc4cccc(Cl)c4)ccc3c2=O)c(OC)c1`: the activation was 1.31%.

Take `O=C(N/N=C/c1cccc(Cl)c1Cl)c1cccs1`: the activation is 10.6% (active).

For the molecule `CCOC(=O)c1cccc(NC(=O)CCCOc2ccc(OC)cc2)c1`, the activation was 5.63% (active).

`COc1ccc(CNC(=O)CSc2nnnn2C2CCCCC2)cc1`: the activation is -1.28%.

As for `COc1ccc(NC(=O)c2ccc(F)c3ccccc23)cc1`, the activation is 0.361%.

For `CCOC(=O)CCC(=O)OC(C(=O)c1ccccc1)c1ccccc1` (configuration not stated), the activation is 0.912%.

For the molecule `CCOC(=O)c1ccc(NC(=O)CSc2nc(NCc3ccc(Cl)cc3)c3ccccc3n2)cc1`, the activation was -0.895%.

As to `COc1cc(NC(=O)CSc2ncccc2-c2nc3ccccc3[nH]2)cc(OC)c1`, the activation was -2.5%.

As to `COc1ccc(OC)c(NC(=O)CN(c2cccc(C)c2C)S(C)(=O)=O)c1`, the activation is 5.98% (active).

`O=S(=O)(c1ccc(F)cc1)N1CCN(C(=S)NC2CCCC2)CC1`: the activation was -1.65%.

With `C(=N\c1nnc2nc[nH]n12)/c1ccco1`, the activation is -0.745%.

Regarding `CC(C)n1nccc1-c1nnc(NC(=O)Cc2ccc(F)cc2)o1`, the activation is 3.52%.

As to `CCOC(=O)c1cnc2c(OC)cccc2c1Nc1ccc(Oc2ccccc2)cc1`, the activation was -0.414%.

On to `COc1ccc2c(c1)C=C(CN1CCN(CC3CCCCC3)C(CCO)C1)CO2` (configuration not stated), for which the activation was 5.13% (active).

On to `Cc1ccc(C(=O)N/N=C\c2ccccc2O)cn1`, for which the activation was -0.843%.

On to `COc1ccc(S(=O)(=O)Oc2ccc(Cl)c3cccnc23)cc1OC`, for which the activation was 2.28%.

Consider `CCOC(=O)c1cccc(NC(=O)/C=C/c2ccc(Cl)cc2)c1`, for which the activation is -0.517%.

Take `COc1ccc(NC(=O)CCC(=O)N/N=C/c2cc(Cl)ccc2O)cc1`: the activation is -1.64%.

In the case of `CC(=O)Nc1ccc(S(=O)(=O)NC2(C(F)(F)F)C(=O)NC(C)=C2C#N)cc1` (configuration not stated), the activation was 0.355%.

For the molecule `O=C(c1cccc(N2C(=O)c3ccccc3C2=O)c1)N1CCOCC1`, the activation is -0.354%.

Consider `COC(=O)c1sc(SC)nc1Nc1ccnc(Nc2ccc(N3CCOCC3)cc2OC)c1`, for which the activation is 0.519%.

As to `O=C(Nc1ccc2oc(-c3ccc(F)cc3)nc2c1)c1ccc([N+](=O)[O-])cc1`, the activation was 0.435%.

For the molecule `Cc1nc([N+](=O)[O-])cn1CC(=O)C12CC3CC(CC(C3)C1)C2`, the activation is 0.332%.

In the case of `CCN1CCCC1CNc1nc(=S)[nH]c2ccccc12` (configuration not stated), the activation is 9.1% (active).

On to `COC(=O)CN1C=C(C(=O)OC)C(c2ccc(OC)c(O)c2)C(C(=O)OC)=C1`, for which the activation is 6.57% (active).
